Bioassay records as filed in PubChem BioAssay.
FID counter – compounds displacing fluorescent DNA intercalator, primary screen, artefact control for HCV NS3 helicase inhibitor project, biochemical, FID fluorescence. 0.17% of 290,000 active. inhibition, % at 7.9 µM. DNA fluorescent intercalator displacement; in the data active = inhibition above about 37%;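 note: 0% = vehicle and 100% = reference compound; higher means more ethidium bromide displaced from hairpin DNA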
TMEM16A inh – TMEM16A chloride channel inhibitors, primary screen, cell-based, HTS; HEK293 TMEM16A/YFP iodide influx fluorescence, ionomycin; 1.2% of 310,000 active; normalized B-score (activity score, 25-100; higher = stronger inhibition) at 10 µM; Anoctamin-1 (Mus musculus), Q8BHY3; AID 588511, 2011;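 active = ratio plate-corrected score three or more library SD toward inhibition, starting fluorescence score within five deviations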;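 note: score derived from kinetic fluorescence span divided by baseline fluorescence per well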
PP5 inh – PP5 phosphatase inhibitors, primary screen, biochemical, fluorescence; Serine/threonine-protein phosphatase 5 (Homo sapiens), P53041; purified PP5c, OMFP substrate fluorescence; inhibition, % at 6.7 µM; 0.18% of 320,000 active;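 active = inhibition above the campaign's mean inhibition across all tested compounds plus 3 SD, cut at about 9.5% in these data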;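 note: 0% = DMSO only and 100% = 100 µM cantharidin control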
PP1 counter – PP1-alpha phosphatase inhibitors, primary screen, counter-screen for PP5 inhibitor project, biochemical, fluorescence, OMFP substrate, single point; Serine/threonine-protein phosphatase PP1-alpha catalytic subunit (Homo sapiens), P62136; purified PP1alpha; inhibition, % at 6.7 µM; 0.9% of 320,000 active; AID 2235, 2010;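 active = inhibition above the mean inhibition of all tested compounds plus 3 SD, computed separately for each screening campaign, cut at about 15% in these data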
Target sequence (P62136 whole entry, looked up): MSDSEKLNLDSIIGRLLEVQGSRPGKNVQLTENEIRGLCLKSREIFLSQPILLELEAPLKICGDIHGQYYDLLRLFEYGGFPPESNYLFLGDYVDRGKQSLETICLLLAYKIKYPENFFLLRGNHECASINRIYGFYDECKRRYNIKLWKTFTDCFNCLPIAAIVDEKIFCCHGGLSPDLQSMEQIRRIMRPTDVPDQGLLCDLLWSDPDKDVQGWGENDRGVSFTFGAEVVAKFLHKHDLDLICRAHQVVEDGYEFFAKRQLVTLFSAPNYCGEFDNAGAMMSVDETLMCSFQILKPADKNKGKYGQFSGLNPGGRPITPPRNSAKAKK
TMEM16A act – TMEM16A chloride channel activators or potentiators, primary screen, cell-based, HTS. Anoctamin-1 (Mus musculus), Q8BHY3. HEK293 TMEM16A/YFP-H148Q/I152L, iodide quench fluorescence; stronger effect = lower value. B-score at 10 µM. 0.3% of 340,000 active;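 active = fluorescence-ratio B-score plate-corrected deviation score at least 3 library SD below zero, with starting fluorescence score within 5 deviations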;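 note: channel opened by trigger with iodide after compound preincubation; score built on the fluorescence ratio of max minus min over baseline; more negative score means more quench and so TMEM16A activation or potentiation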
PREPL inhibitor – PREPL enzyme inhibitors, primary screen, biochemical, fluorescence polarization | 0.68% of 320,000 active | inhibition, % at 5.96 µM | recombinant PREPL, fluorescence polarization activity-based probe | Prolyl endopeptidase-like (Homo sapiens), Q4J6C6; in the data active = inhibition above about 43%;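 note: 0% = enzyme with DMSO and 100% = wells lacking enzyme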
TMEM16A reconf – TMEM16A chloride channel inhibitors, confirmation, cell-based, re-confirmation | 39% of 2,300 active | inhibition, % at 10 µM | shares compounds with TMEM16A inh | HEK293 TMEM16A/YFP-H148Q, iodide quench fluorescence; ionomycin added to raise cell calcium | AID 652189, 2013;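 active = mean duplicate percent inhibition, scaled so buffer wells are 0 and the reference blocker 100, over three buffer SD above buffer mean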
TMEM16A Ca cntr – calcium mobilization in TMEM16A/YFP HEK293 cells, confirmation, counter-screen for TMEM16A inhibitor project; 2% of 2,300 active; shares compounds with TMEM16A inh; calcium response (% of ionomycin), % at 10 µM; Fluo4 calcium mobilization;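 active = duplicate-averaged calcium signal over 20% of the ionomycin maximum, relative to buffer baseline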;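 note: each well's signal is peak minus trough fluorescence divided by its pre-addition baseline; 0% = buffer wells and 100% = ionomycin wells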
YFP-HEK293 quench – iodide YFP quench changes in parental YFP-HEK293, counter-screen for TMEM16A inhibitor project, cell-based. shares compounds with TMEM16A inh. ionomycin. YFP ratio F(max-min)/F0 at 10 µM. 2,300 tested, under 10 active;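 active = yellow fluorescent protein signal ratio exceeding the buffer control mean by over 5 SD of those controls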;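 note: ratio is mean of duplicate wells from kinetic YFP trace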
ClC-1 rat inh – ClC-1 chloride channel inhibition, selectivity assay for TMEM16A inhibitor project, cell-based, voltage-dependent ClC-1; shares compounds with TMEM16A inh; CHO ClC-1-YFP, iodide influx fluorescence quench; iodide control reads 0, buffer control 100; ratio percent, % at 10 µM; 2,300 tested, under 10 active; AID 652236, 2013;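 active = duplicate-mean ratio percent above the mean of iodide-only control wells, which defines zero, plus 5 of their SD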;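 note: higher percent means stronger block of ClC-1 iodide influx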
The depositor's hits bear a star; i = inactive; nt = no result shown. Only some compounds are listed: those with a hit (about 2.7% of all), similar ones and a draw of the others.

SMILES	FID counter	TMEM16A inh	PP5 inh	PP1 counter	TMEM16A act	PREPL inhibitor	TMEM16A reconf	TMEM16A Ca cntr	YFP-HEK293 quench	ClC-1 rat inh
O=C(CCc1ccc(S(=O)(=O)NCCc2ccccc2)cc1)N1CCN(Cc2ccc3c(c2)OCO3)CC1	-16	25*	5	-1	i	43	i	i	-0.82	-3
COC(=O)c1scc(C#N)c1N/N=C(\C#N)S(=O)(=O)c1ccc(Cl)cc1	-23	25*	2	-1	i	3	i	i	-1	-24
COc1ccc2cc([C@H](C)C(=O)N(C)Cc3ccccc3N3CCCC3)ccc2c1	-32	i	-1	8	i	17	22%*	i	-0.9	3
CCOC(=O)N1CCC(N2C(=O)c3ccccc3C2Nc2ccc(S(=O)(=O)N3CCCCC3)cc2)CC1 (stereo not drawn)	-38	i	1	-1	nt	3	nt	nt	nt	nt
O=C(O)c1ccc(-c2nc(-c3ccccc3)c(-c3cccs3)[nH]2)cc1	-11	i	2	4	i	-4	nt	nt	nt	nt
O=C(COC(=O)c1ccc[nH]c1=O)NC1CCCCCC1	-4	i	1	-5	i	0	nt	nt	nt	nt
COc1ccc(OC)c(-c2cc(C3CCN(c4cc(Cl)nc(N)n4)CC3)[nH]n2)c1	-29	100*	6	6	i	11	i	i	-1.2	-20
Cc1cc(N)ccc1NC(=O)c1ccccc1	8	100*	3	-3	i	9	i	i	-1.1	-6
N#CC1=C(N)NC(SCC(=O)c2ccc(Br)cc2)=C(C#N)C12CCCCC2	-3	100*	8	8	i	0	53%*	i	-0.81	-23
COC(=O)Cc1nnc(NC(=O)C(C)C)s1	-2	25*	-3	0	i	3	i	i	-0.82	-10
CCCCCCSc1cccc(-c2nc3ccc(C)cn3c2NC2CCCCC2)c1	nt	i	2	2	i	8	nt	nt	nt	nt
CCC1CCCCN1C1Sc2ccc(C(=O)OC)cc2NC1=O (stereo not drawn)	6	25*	2	-1	i	12	i	i	-1.2	-9
CN(CC(=O)Nc1ccccc1Cl)C(=O)c1cc(C2CC2)nn1-c1ccccc1	nt	nt	-1	-1	i	-4	nt	nt	nt	nt
O=C(CCSc1nnc(-c2ccccc2)o1)N1CCOCC1	-5	i	-1	-1	i	-5	nt	nt	nt	nt
CC12CCC(=O)C=C1CCC1C2CCC2(C)C(c3csc(N)n3)CCC12 (stereo not drawn)	nt	nt	nt	nt	i	nt	nt	nt	nt	nt
N#Cc1c(-c2cccs2)cc(-c2cccnc2)nc1N	-10	i	1	6	i	4	nt	nt	nt	nt
Brc1cc2c(cc1Br)OCCOCCOCCOCCO2	-11	i	4	-2	i	4	nt	nt	nt	nt
N#C/C(=C\c1ccc(Sc2nc3ccccc3[nH]2)o1)c1ccccc1	-3	100*	3	6	i	-9	22%*	i	-0.93	-20
Cc1ccc2cc(CN(CC(C)C)S(=O)(=O)c3cccc4nonc34)c(=O)[nH]c2c1	-19	i	0	-2	i	-2	nt	nt	nt	nt
CC(C)c1ccc(S(=O)(=O)N2CCC(C(=O)N3CCN(c4cccc(Cl)c4)CC3)CC2)cc1	nt	nt	nt	nt	i	nt	nt	nt	nt	nt
